Assay results from the supplement of paper PMC11732987, “Enantioselective OTUD7B fragment discovery through chemoproteomics screening and high-throughput optimisation” (Communications Chemistry, 2025).

How the values were obtained:
Assay in all cases: log2 ratio of Biotin-Ahx-Ub-VS probe labelling (fragment/DMSO); higher = less target engagement (more negative = stronger competition), active = hit call of the paper (q ≤ 0.05, log2 ratio ≤ -1)
Conditions in all cases: compound concentration: 200 uM; treatment time: 3 h
[1] = target: USP9X (UniProt Q93008)
How it was run: (§1)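 HEK293T lysate (495 µg per sample, in Tris/CHAPS/IGEPAL buffer with protease inhibitors) was treated in triplicate with fragment at 200 µM or with DMSO for 3 h. It was then treated with Biotin-Ahx-Ub-VS (0.5 µM final) for 1 h. Labelled DUBs were NeutrAvidin-enriched, digested with LysC and trypsin, and run by diaPASEF LC-MS/MS. Spectronaut label-free quantities were global-median-normalised. Values are average log2 ratios fragment/DMSO by unpaired t-test, using proteins with ≥2 unique peptides.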

[2] = target: UniProt O00487
How it was run: as §1

[3] = target: UniProt O00507
How it was run: as §1

[4] = target: UniProt P51784
How it was run: as §1

[5] = target: T1, UniProt Q5T2D3
T1 sequence (whole entry): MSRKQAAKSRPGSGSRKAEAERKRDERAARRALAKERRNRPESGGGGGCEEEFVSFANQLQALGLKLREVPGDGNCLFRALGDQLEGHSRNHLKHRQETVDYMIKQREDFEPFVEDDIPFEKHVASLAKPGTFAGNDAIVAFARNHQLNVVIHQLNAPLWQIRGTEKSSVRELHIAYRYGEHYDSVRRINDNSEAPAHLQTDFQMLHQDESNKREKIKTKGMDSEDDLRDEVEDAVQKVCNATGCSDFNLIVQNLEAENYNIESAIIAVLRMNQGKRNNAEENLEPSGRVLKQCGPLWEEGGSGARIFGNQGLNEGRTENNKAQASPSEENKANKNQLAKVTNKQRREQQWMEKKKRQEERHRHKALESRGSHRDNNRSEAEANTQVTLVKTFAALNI
How it was run: as §1

[6] = target: T2, UniProt Q8TE49
T2 sequence (whole entry): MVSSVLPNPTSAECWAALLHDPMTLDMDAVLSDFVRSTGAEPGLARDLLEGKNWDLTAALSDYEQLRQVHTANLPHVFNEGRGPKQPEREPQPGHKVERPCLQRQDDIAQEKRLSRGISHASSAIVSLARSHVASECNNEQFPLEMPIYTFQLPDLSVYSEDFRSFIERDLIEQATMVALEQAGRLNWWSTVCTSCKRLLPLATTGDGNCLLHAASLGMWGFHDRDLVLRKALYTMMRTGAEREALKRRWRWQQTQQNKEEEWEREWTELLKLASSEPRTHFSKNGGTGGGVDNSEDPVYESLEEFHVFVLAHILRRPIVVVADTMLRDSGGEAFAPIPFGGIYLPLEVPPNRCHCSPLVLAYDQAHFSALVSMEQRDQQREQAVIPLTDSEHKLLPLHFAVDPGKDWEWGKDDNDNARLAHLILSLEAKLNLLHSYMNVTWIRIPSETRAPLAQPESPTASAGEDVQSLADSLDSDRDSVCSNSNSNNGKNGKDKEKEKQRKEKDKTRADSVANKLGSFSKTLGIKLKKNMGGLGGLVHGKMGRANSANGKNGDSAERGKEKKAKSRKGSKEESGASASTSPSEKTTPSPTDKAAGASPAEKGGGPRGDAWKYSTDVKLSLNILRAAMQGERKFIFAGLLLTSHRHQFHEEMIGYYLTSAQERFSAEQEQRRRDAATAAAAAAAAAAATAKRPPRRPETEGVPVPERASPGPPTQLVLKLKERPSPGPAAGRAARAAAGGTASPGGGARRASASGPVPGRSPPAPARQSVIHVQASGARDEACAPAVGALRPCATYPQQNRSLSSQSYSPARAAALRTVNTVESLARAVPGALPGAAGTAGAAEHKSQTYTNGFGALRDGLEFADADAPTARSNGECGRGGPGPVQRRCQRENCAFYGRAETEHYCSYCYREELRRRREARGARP
How it was run: as §1

[7] = target: T3, UniProt Q9P2H5
T3 sequence (whole entry): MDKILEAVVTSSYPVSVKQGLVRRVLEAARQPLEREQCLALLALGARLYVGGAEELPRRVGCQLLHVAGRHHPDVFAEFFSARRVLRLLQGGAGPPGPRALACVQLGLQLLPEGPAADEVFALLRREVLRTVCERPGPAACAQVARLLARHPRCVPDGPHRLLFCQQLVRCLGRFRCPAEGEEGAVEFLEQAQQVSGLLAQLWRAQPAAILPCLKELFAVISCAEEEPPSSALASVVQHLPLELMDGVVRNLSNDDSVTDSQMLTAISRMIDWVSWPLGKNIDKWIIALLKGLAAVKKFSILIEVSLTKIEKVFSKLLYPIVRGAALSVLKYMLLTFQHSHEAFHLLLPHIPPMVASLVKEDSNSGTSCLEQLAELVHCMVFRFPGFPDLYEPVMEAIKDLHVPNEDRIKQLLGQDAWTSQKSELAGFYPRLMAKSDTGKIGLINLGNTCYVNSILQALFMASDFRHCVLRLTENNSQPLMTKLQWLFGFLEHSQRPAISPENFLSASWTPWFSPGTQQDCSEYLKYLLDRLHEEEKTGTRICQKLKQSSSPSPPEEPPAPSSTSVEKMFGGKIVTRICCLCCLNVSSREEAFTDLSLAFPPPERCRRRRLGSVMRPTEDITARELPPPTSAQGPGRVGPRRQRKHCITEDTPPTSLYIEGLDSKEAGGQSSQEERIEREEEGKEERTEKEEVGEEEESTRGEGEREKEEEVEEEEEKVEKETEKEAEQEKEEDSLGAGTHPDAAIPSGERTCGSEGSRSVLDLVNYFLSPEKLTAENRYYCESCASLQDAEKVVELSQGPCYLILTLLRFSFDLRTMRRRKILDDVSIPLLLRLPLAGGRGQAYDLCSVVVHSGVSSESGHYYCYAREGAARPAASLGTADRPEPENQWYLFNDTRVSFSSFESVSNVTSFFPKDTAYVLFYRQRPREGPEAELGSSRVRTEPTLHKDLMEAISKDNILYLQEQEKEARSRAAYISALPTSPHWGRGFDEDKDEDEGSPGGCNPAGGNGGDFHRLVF
How it was run: as §1

[8] = target: T4, UniProt Q9UGI0
T4 sequence (whole entry): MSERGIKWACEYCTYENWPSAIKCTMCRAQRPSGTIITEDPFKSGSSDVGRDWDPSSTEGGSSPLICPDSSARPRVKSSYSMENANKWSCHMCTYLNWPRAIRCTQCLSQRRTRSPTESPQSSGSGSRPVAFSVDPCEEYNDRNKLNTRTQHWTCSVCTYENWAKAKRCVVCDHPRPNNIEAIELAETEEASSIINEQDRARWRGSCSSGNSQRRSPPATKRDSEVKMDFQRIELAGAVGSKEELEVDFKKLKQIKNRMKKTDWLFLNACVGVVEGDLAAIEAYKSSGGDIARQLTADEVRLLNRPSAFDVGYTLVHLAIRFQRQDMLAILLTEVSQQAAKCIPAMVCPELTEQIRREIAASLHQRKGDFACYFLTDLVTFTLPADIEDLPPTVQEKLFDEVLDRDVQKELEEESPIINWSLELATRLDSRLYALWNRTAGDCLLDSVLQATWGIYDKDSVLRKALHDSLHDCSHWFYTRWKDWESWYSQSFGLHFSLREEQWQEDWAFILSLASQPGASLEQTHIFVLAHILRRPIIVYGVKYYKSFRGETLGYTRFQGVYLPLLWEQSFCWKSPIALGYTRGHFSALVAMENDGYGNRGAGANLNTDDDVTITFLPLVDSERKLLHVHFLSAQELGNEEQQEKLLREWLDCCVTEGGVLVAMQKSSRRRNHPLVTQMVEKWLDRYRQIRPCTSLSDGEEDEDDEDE
How it was run: as §1

[9] = target: T5, YOD1 (UniProt Q5VVQ6)
T5 sequence (whole entry): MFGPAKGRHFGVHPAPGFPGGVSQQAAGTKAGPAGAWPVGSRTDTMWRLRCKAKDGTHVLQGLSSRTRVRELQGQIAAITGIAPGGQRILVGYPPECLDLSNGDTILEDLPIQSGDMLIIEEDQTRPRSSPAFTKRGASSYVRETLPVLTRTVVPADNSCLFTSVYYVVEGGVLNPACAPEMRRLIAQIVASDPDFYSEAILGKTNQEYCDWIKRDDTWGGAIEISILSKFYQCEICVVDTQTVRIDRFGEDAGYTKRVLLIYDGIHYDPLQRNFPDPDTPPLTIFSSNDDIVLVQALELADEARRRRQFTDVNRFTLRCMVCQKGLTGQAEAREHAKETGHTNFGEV
How it was run: as §1

Measured: log2 ratio of Biotin-Ahx-Ub-VS probe labelling

Sequence of UniProt P51784 (P51784 whole entry): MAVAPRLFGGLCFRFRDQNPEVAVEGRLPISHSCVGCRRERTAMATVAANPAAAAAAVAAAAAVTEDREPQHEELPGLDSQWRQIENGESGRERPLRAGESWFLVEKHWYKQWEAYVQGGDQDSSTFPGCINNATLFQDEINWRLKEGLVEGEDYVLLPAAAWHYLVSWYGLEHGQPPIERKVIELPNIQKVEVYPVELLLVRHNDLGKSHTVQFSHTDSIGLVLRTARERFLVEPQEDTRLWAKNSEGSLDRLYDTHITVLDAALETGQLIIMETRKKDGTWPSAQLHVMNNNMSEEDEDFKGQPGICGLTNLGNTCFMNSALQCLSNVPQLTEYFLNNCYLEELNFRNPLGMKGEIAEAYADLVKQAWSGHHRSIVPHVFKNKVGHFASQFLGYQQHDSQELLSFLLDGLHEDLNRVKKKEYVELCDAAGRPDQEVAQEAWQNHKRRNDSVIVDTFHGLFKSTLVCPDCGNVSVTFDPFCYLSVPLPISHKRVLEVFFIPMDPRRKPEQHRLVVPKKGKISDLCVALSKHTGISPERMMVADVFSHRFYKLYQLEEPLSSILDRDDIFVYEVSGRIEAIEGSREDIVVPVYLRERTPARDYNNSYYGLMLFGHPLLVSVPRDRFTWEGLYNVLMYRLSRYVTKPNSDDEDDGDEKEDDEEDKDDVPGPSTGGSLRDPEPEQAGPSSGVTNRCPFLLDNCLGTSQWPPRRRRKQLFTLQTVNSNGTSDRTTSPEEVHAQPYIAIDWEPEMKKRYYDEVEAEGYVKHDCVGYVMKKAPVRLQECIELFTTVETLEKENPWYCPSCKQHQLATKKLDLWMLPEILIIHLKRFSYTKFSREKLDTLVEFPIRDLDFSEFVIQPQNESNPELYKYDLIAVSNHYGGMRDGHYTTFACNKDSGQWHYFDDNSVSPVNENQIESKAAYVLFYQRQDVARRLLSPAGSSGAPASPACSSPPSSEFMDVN
Sequence of UniProt O00507 (O00507 whole entry): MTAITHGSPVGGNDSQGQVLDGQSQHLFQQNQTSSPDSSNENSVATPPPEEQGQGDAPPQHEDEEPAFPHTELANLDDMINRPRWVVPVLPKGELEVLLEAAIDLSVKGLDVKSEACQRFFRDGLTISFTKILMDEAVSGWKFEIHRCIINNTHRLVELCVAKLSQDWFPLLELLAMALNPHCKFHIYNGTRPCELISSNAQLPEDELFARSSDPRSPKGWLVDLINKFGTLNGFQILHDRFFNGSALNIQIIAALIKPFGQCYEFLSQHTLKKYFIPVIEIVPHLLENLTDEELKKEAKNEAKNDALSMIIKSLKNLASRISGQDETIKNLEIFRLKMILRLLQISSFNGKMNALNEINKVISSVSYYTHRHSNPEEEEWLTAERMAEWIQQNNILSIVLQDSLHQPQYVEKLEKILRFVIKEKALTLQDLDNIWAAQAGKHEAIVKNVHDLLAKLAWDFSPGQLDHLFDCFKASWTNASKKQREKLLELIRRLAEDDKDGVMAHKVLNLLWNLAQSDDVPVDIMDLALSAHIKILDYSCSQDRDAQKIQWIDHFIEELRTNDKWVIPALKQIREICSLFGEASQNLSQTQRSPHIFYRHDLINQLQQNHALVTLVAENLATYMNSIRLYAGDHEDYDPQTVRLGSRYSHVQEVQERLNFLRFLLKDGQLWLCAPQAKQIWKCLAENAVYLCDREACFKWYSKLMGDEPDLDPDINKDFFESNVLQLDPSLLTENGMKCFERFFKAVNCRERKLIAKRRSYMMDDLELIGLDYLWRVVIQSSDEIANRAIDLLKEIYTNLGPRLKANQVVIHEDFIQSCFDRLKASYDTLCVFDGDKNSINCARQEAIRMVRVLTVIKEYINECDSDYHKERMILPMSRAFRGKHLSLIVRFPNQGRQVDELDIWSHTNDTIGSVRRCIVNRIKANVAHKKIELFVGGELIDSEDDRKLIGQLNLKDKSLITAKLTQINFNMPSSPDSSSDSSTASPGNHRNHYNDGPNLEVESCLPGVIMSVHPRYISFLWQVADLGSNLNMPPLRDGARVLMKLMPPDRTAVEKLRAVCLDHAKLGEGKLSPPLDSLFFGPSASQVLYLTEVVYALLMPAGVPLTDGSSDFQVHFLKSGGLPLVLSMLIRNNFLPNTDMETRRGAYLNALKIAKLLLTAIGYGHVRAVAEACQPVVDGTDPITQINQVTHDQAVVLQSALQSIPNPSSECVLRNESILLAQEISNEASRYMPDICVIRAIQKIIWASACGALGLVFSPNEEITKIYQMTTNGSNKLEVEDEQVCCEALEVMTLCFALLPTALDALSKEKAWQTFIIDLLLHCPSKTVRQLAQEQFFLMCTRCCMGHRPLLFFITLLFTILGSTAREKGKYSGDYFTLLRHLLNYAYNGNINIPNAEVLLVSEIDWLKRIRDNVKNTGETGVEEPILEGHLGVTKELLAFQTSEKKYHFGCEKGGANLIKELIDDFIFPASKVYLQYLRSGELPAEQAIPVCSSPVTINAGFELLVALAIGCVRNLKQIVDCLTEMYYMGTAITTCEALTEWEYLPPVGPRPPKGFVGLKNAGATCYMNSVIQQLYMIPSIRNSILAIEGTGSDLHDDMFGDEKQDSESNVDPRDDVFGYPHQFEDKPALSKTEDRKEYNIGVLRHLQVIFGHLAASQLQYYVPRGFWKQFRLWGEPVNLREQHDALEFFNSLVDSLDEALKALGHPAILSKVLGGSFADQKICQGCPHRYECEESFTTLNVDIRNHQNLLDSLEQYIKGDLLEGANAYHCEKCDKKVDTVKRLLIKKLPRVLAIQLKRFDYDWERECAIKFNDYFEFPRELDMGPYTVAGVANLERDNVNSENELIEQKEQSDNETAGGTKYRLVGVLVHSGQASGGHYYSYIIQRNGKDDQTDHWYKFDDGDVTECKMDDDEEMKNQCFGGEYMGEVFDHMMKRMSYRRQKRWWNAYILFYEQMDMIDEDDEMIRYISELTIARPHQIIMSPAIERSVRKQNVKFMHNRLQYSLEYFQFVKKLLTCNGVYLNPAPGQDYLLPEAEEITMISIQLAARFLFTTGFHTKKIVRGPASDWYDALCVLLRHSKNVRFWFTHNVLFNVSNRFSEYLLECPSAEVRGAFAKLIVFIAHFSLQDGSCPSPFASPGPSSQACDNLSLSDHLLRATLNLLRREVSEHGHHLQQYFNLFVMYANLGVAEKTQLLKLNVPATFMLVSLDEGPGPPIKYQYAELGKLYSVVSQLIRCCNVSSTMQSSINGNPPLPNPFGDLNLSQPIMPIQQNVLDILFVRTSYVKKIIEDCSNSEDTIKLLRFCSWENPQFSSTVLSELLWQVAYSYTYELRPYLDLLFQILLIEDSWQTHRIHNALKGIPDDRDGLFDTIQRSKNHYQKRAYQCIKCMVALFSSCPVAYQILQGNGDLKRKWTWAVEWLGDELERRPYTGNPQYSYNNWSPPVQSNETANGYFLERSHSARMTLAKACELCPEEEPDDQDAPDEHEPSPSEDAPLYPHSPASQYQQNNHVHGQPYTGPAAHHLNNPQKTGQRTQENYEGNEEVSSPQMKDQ
Sequence of UniProt O00487 (O00487 whole entry): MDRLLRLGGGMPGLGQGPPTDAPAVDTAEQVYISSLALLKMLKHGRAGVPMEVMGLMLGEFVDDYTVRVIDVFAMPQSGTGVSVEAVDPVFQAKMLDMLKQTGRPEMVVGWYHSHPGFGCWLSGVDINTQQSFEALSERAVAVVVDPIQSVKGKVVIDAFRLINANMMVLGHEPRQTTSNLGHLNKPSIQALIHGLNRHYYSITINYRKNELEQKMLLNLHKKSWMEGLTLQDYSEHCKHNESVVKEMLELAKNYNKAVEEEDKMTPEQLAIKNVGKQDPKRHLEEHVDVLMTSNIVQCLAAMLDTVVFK

O=C(CCl)N1CCC(=C(F)CO)C1
inactive: [1] 0.0939 | [2] 0.129 | [3] 0.605 | [4] 0.155 | [5] 0.0125 | [6] -0.47 | [7] -0.115 | [8] -0.16 | [9] 0.406
